Records with an inconclusive call do not appear. Activity calls are given as the source filed them. Unless noted, calls come from the whole dose curve; as a rule, active = well fitted curve in the direction sought with a large enough effect in the repeat runs; inconclusive = weak or mixed curves; inactive = no such curve, though single readings can be large; an effect the other way counts as inactive or inconclusive.
How the values were obtained:
[1] = qHTS assay to identify small molecule agonists of the vitamin D receptor (VDR) signaling pathway - cell viability counter screen (AID 743224); note: series mostly up to about 63 µM; % is set by controls: 0 for no effect and ±100 for the full control effect; nearly all actives have a fitted effect of over 50% in size
Summary of the method: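 Luminescence from CellTiter-Glo, read after 30 min at room temperature, reports viability of VDR-bla cells treated with compounds for 16 h at 37C in the wells used for the beta-lactamase FRET read.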

[2] = qHTS assay to identify small molecule antagonists of the vitamin D receptor (VDR) signaling pathway - cell viability counter screen (AID 743225); note: % is set by controls: 0 for no effect and ±100 for the full control effect; nearly all actives have a fitted effect of over 50% in size
Summary of the method: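 Read-out: CellTiter-Glo luminescence measured 30 min after reagent addition at room temperature. Cells were VDR-bla HEK 293T exposed 16 h at 37C, 5% CO2, to compound with 3 nM final calcitriol agonist.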

[3] = qHTS assay to identify small molecule agonists of the NFkB signaling pathway (AID 1159509; active = well fitted curve in the direction sought with a large enough effect in the signal ratio in the repeat runs, not every such curve was filed as active; the % refers to the signal ratio; note: series mostly up to about 61 µM; % is set by controls: 0 for no effect and ±100 for the full control effect)
Summary of the method: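 NFkB-bla ME-180 cells carry a beta-lactamase reporter under an NF-kB response element. They were plated overnight, then exposed to compounds for 5 h at 37 C. Read-out is LiveBLAzer FRET after 1.5 hr at room temperature (405 nm excitation; 460/530 nm emission).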

[4] = qHTS assay to identify small molecule agonists of the NFkB signaling pathway - cell viability counter screen (AID 1159515; calls by dose curve; note: series mostly up to about 61 µM; % is set by controls: 0 for no effect and ±100 for the full control effect; nearly all actives have a fitted effect of over 55% in size)
Summary of the method: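 Luminescence from CellTiter-Glo (30 min, room temperature) gives viability, measured in the same wells as the beta-lactamase reporter read. Cells were NFkB-bla ME-180, 2,000 per well, treated 5 hr with compounds.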

[5] = qHTS assay to identify small molecule agonists of the endoplasmic reticulum stress response signaling pathway (AID 1159516; active = well fitted activation curve with a large enough effect in the signal ratio in the repeat runs, not every such curve was filed as active; the % refers to the signal ratio; note: % is set by controls: 0 for no effect and ±100 for the full control effect)
Summary of the method: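 Read-out is beta-lactamase cleavage of a FRET substrate (405 nm excitation; 460 and 530 nm emissions) in ESRE-bla HeLa cells after a 5 hr compound exposure at 37 C. Substrate incubation ran 2 hr at room temperature.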

[6] = qHTS assay to identify small molecule antagonists of the retinoid-related orphan receptor gamma (ROR-gamma) signaling pathway - cell viability counter screen (AID 1159520); note: % is set by controls: 0 for no effect and ±100 for the full control effect; nearly all actives have a fitted effect of over 50% in size
Summary of the method: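 Tet-on ROR gamma CHO cells were given compounds for 2 hr, then doxycycline hyclate at 1 uM final, and incubated 16 hr at 37 C. Viability was measured as ATP content by CellTiter-Glo luminescence.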

[7] = molecular target: Nuclear receptor ROR-gamma (Homo sapiens) (UniProt P51449); experiment: qHTS assay to identify small molecule antagonists of the retinoid-related orphan receptor gamma (ROR-gamma) signaling pathway (AID 1159521;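 note: CHO cells with doxycycline inducible ROR-gamma driving an RORE luciferase reporter; top concentration of the series differs between compounds; % is set by controls: 0 for no effect and ±100 for the full control effect; nearly all actives have a fitted effect of over 50% in size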)
Summary of the method: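 CHO Tet-on RORγ, RORE-luc reporter. Cpd 2 h pre-incubation, then dox hyclate 1 uM final, 16 h, 37 C/5% CO2. ONE-Glo luminescence; decrease = antagonist.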

[8] = qHTS assay to identify small molecule agonists of the AP-1 signaling pathway - cell viability counter screen (AID 1159525; calls by dose curve; note: nearly all actives have a fitted effect of over 55% in size)
Summary of the method: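 AP-1-bla ME-180 cells in Opti-MEM with 0.5% dialyzed FBS, compound exposure 5 h at 37 C in 15-point titration. Viability read in the same wells as ATP content by CellTiter-Glo luminescence, normalised to tetra-n-octylammonium bromide and DMSO controls.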

[9] = qHTS assay to identify small molecule agonists of the AP-1 signaling pathway (AID 1159526; calls by dose curve; note: % is set by controls: 0 for no effect and ±100 for the full control effect)
[10] = molecular target: Retinoic acid receptor RXR-alpha (Homo sapiens) (UniProt P19793); experiment: qHTS assay to identify small molecule agonists of the RXR signaling pathway (AID 1159527; calls by dose curve; note: % is set by controls: 0 for no effect and ±100 for the full control effect; nearly all actives have a fitted effect of over 35% in size)
Summary of the method: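 Read-out: beta-lactamase FRET ratio (405 nm excitation, 460 and 530 nm emission) after 2 hr substrate loading at room temperature. Cells were RXR-alpha-UAS-bla HEK 293T treated with compounds for 16 hr in 2% charcoal-stripped FBS medium.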

[11] = qHTS assay to identify small molecule antagonists of the retinoid acid receptor (RAR) signaling pathway - cell viability counter screen (AID 1159551); note: % is set by controls: 0 for no effect and ±100 for the full control effect; nearly all actives have a fitted effect of over 35% in size
Summary of the method: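 Luminescent ATP quantitation (CellTiter-Glo) gave cell viability in C3RL4 cells exposed to test chemicals for 6 h at 37 C alongside 1 uM final retinol.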

[12] = qHTS assay to identify small molecule antagonists of the retinoic acid receptor (RAR) signaling pathway (AID 1159552)
Summary of the method: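 Cells of the C3RL4 line were seeded, incubated overnight, then dosed with compounds in DMSO followed immediately by retinol (1 uM final). Six hours later luciferase detection reagent went in; signal was measured after 30 min at RT.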

[13] = qHTS assay to identify small molecule agonists of the retinoic acid receptor (RAR) signaling pathway (AID 1159553); note: % is set by controls: 0 for no effect and ±100 for the full control effect
Summary of the method: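 Luminescence from a RARE-driven luciferase reporter in C3RL4 cells served as the read-out, measured after 30 min with detection reagent at room temperature. Compounds in DMSO were applied for 6 hr at 37 C following overnight seeding.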

[14] = qHTS assay to identify small molecule antagonists of the estrogen related receptor (ERR) signaling pathway - cell viability counter screen (AID 1224818)
Summary of the method: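 Multiplexed counter screen to separate cytotoxic compounds from true ERR modulators. ERR cells received DMSO-dissolved compounds after a 6 h pre-incubation, were exposed 17.5 h at 37 C, then assayed with CellTiter-Fluor fluorescence.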

[15] = qHTS assay to identify small molecule antagonists of the estrogen related receptor signaling pathway with the pleiotropic PPARgamma coactivator (PGC) cell viability counter screen (AID 1224822)
Summary of the method: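 Cells: PGC/ERR, 2,000/well, 1536-well format. Pre-incubation 6 h, 37 C/5% CO2. Compound exposure 17.5 h, 37 C. Detection: CellTiter-Fluor, 30 min, fluorescence.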

[16] = qHTS assay to identify small molecule agonists of the RXR signaling pathway - cell viability counter screen (AID 1159529)
Summary of the method: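 HEK 293T RXRa-bla cells, 2% CS-FBS; 5 h settle; cpd 16 h 37 C, 5% CO2; CellTiter-Glo 30 min RT, luminescence. Tetraoctyl ammonium bromide as positive control.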

Retinoic acid receptor RXR-alpha (Homo sapiens), sequence (P19793 whole entry, looked up): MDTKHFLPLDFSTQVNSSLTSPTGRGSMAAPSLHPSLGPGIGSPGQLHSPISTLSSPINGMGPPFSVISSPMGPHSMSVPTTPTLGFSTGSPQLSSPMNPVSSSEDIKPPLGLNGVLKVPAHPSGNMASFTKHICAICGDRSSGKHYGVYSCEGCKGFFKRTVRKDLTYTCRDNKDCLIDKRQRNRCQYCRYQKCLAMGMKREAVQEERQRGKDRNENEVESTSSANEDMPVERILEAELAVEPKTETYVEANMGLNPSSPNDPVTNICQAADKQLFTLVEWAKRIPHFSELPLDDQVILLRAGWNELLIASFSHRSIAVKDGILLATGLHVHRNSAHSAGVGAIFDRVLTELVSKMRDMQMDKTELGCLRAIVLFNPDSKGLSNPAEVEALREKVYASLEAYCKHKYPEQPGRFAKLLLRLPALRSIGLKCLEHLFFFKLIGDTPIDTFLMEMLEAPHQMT

CCCN(CCC)CCc1cccc2c1CC(=O)N2
inactive: Potency [1] | Potency [2] | outcome [3] | outcome [4] | outcome [5] | outcome [6] | Potency [7] | Potency [8] | outcome [9] | Potency [10] | outcome [11] | Potency [12] | Potency [13] | outcome [14] | outcome [15]

O=C(O)Cc1ccc(CCNS(=O)(=O)c2ccc(Cl)cc2)cc1
inactive: Potency [1] | outcome [3] | outcome [4] | outcome [5] | outcome [6] | Potency [7] | Potency [8] | outcome [9] | Potency [10] | outcome [11] | Potency [12] | Potency [13]

C1CN(CCOCCN2CCOCC2)CCO1
inactive: Potency [1] | Potency [2] | outcome [3] | outcome [4] | outcome [5] | outcome [6] | Potency [7] | Potency [8] | outcome [9] | Potency [10] | Potency [16] | outcome [11] | Potency [12] | Potency [13]

O=C(O)COc1nn(Cc2ccccc2)c2ccccc12
inactive: Potency [1] | outcome [3] | outcome [4] | outcome [5] | outcome [6] | Potency [7] | Potency [8] | outcome [9] | Potency [10] | outcome [11] | Potency [12]

CCN1CCC[C@H]1CNC(=O)c1cc(S(N)(=O)=O)ccc1OC
inactive: Potency [1] | Potency [2] | outcome [3] | outcome [4] | outcome [5] | outcome [6] | Potency [7] | Potency [8] | outcome [9] | Potency [10] | Potency [16] | outcome [11] | Potency [12] | outcome [14] | outcome [15]

CCCc1cc(C(N)=S)ccn1
inactive: Potency [1] | outcome [3] | outcome [4] | outcome [5] | outcome [6] | Potency [7] | Potency [8] | outcome [9] | Potency [10] | outcome [11] | Potency [12] | Potency [13]

ClC(Cl)(Br)Br
inactive: Potency [1] | Potency [2] | outcome [3] | outcome [4] | outcome [5] | outcome [6] | Potency [7] | Potency [8] | outcome [9] | Potency [10] | Potency [16] | outcome [11] | Potency [12] | Potency [13]

N[C@H](C(=O)O)c1ccc(O)cc1
inactive: Potency [1] | Potency [2] | outcome [3] | outcome [4] | outcome [5] | activity, negative = cytotoxicity [6] 3.98% [at 19 µM] | Potency [7] | viability change, negative = cytotoxic [8] 10.2% [at 15.8 µM] | outcome [9] | Potency [10] | Potency [16] | activity change, negative = cytotoxicity [11] 1.22% [at 19 µM] | activity, negative = inhibition [12] -7.38% [at 19 µM] | Potency [13]

CCOC(C)(C)C
inactive: Potency [1] | Potency [2] | outcome [3] | outcome [4] | outcome [5] | outcome [6] | Potency [7] | Potency [8] | outcome [9] | Potency [10] | outcome [11] | Potency [12] | Potency [13]

Reference: PubChem BioAssay (Tox21)
